As usually defined, the AC50 is the midpoint of the concentration-response curve, whichever way the signal moves.

For 38 compounds, outcome and AC50 results are on record in PubChem BioAssay (EPA / NIEHS).

Where “and” joins values, the source holds several entries; their conditions need not be identical. Identical values can stand only once. The source holds several records for some structures; these can differ, active in one and inactive in another. Calls of active or inactive are those of the source. How the source made its calls: active means hit-call score of the fitted dose curve at least 0.9, where 1 is the maximum; inactive means score below 0.9.

A short description of this assay: APR_HepG2_MitoMass_72hr: Apredica 72-hour HepG2 Assay for Mitochondrial Mass (AID 2282924).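 Further: MitoTracker Red CMXRos stain intensity per cell imaged as mitochondrial mass.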 The conditions noted are these: high-content imaging, actives raise or lower the signal. How it is done: APR_HepG2_72hr is a cell-based, multiplexed-readout assay that uses HepG2, a human liver cell line, with measurements taken at 72 hours after chemical dosing in a 384-well plate.APR_HepG2_MitoMass_72hr is one of 10 assay component(s) measured or calculated from the APR_HepG2_72hr assay. It is designed to make measurements of cell phenotype, a form of morphology reporter, as detected with fluorescence intensity signals by HCS Fluorescent Imaging technology.Data from the assay component APR_HepG2_MitoMass_72hr was analyzed into 1 assay endpoint. This assay endpoint, APR_HepG2_MitoMass_72hr, was analyzed with bidirectional fitting relative to DMSO as the negative control and baseline of activity. Using a type of morphology reporter, gain or loss-of-signal activity can be used to understand changes in the signaling. Furthermore, this assay endpoint can be referred to as a primary readout, because this assay has produced multiple assay endpoints where this one serves a signaling function. To generalize the intended target to other relatable targets, this assay endpoint is annotated to the cell morphology intended target family, where the subfamily is organelle conformation.
Cells were treated with dimethyl sulfoxide (DMSO) as a solvent control at a final concentration of 0.5% v/v or with compounds in DMSO with a resulting final DMSO concentration of 0.5% v/v. Compound treatment was done at concentrations of 0.39, 0.78, 1.56, 3.12, 6.24, 12.5, 25, 50, 100, and 200 uM in duplicate on each plate. Cells were treated with compounds for 1, 24, or 72 hr. Carbonyl […] m-chloro-phenylhydrazone (CCCP) and taxol were used as positive controls for mitochondrial function and cytoskeletal stability, respectively; DMSO served as the negative control for this experiment. Cells were fixed by the direct addition of 50 uL formaldehyde in Hank's Balanced Salt Solution (HBSS) to a final concentration of 3.7%. After incubation in the fixation medium for 30 min at room temperature (293-298 K), cells were rinsed twice with HBSS and treated with cell permeabilization buffer (16 uL of 0.5% Triton X-100) for 10 min at room temperature (293-298 K) before labeling. For mitochondrial membrane potential and mitochondrial measurements, pre-fixed cells were incubated with 50 uL of MitoTracker Red CMXRos (Invitrogen) at a concentration of 250 nM for 30 min before fixation. In the remaining cases, post-fixed cells were labeled by incubation with a multiplexed mixture of primary antibodies in HBSS for 60 min at room temperature (293-298 K) to detect immunoreactivity of c-Jun (1:500), phospho-histone H3 (1:100), phospho-histone H2A.x (1:200), p53 (1:400), alpha-tubulin (1:200) and Hoechst 33342 (2 ug/mL). Cells were labeled for multiplexed imaging on two separate plates: a) Hoechst 33342, MitoTracker Red, phospho-histone H3, and alpha-tubulin, and b) Hoechst 33342, phospho-histone H2A.x, and c-Jun. A final rinse with HBSS (50 uL) was performed before analysis. The primary and secondary antibodies for the proteins were phospho-histone H3 (rabbit anti-phospho-histone H3 and FITC-donkey anti-rabbit IgG), phospho-histone H2A.x (mouse anti-phospho-histone H2A.x and FITC-donkey anti-mouse IgG), c-Jun (rabbit anti-phospho-c-Jun and Cy3-donkey anti-rabbit IgG), p53 (sheep anti-p53 and Cy5-donkey anti-sheep IgG), alpha-tubulin (mouse anti-alpha-tubulin and Cy5-donkey anti-mouse IgG). These antibodies are available as the CellCiphr HepG2 assay kit (Millipore).Digital images of each well were captured using a Cellomics ArrayScan VTI (Thermo Scientific Cellomics) (0.8 NA objective, 0.63x optical coupler, and XF-93 filter set) at 20x magnification. The images were acquired using the autofocus feature of the ArrayScan instrument, which entails the following steps. First, the camera focuses on channel 1 (Hoechst 33342), where nuclei are identified. Second, a Z offset of 1 um is used for capturing mitochondria (MitoTracker Red). […]
Consider `CCCCC(CC)CN1C(=O)C2C3C=CC(C3)C2C1=O` (stereo not given), for which the outcome was inactive.
On to `S=C(S)NCCNC(=S)S.[Mn+2].[S-]C([S-])=NCCN=C([S-])[S-].[Zn+2]`, for which the compound was called inactive; the concentration at half-maximal activity (AC50) was 31.4 µM (active) and 52.5 µM (active) and 169 µM (active).
In the case of `O=C(c1ccccc1)C1CCCCC1`, the result was inactive.
The same measure, in the same setting: next, `CCOC(=O)c1ccc(O)cc1`: “inactive”; `COc1nc(C)nc(NC(=O)NS(=O)(=O)c2ccccc2OCCCl)n1`: “inactive”; `CCCN(CCC)c1c([N+](=O)[O-])cc(C(F)(F)F)c(N)c1[N+](=O)[O-]`: “inactive”.
For `O=C(Nc1ccc([N+](=O)[O-])cc1Cl)c1cc(Cl)ccc1O`, the outcome was inactive.
As for `COC(=O)c1ccccc1C(=O)O`, the result was inactive.
The same measure, in the same setting: next, `CC1(C)C(C=C(Cl)Cl)C1C(=O)OCc1cccc(Oc2ccccc2)c1` (stereo not given): “inactive”; `C=CCOC(Cn1ccnc1)c1ccc(Cl)cc1Cl` (stereo not given): “inactive”.
On to `COC(=O)c1ccc(I)cc1S(=O)(=O)NC(=O)Nc1nc(C)nc(OC)n1`, for which the compound was classed as inactive.
For the compound `CC(C)(c1ccc(O)cc1)c1ccc(O)cc1`, the call was inactive and the AC50 is 122 µM (active).
In the case of `C[C@]12C[C@H](O)[C@H]3[C@@H](CCC4=CC(=O)CC[C@@]43C)[C@@H]1CC[C@@H]2C(=O)CO`, the AC50 was 148 µM (active).
For the compound `COc1c(Cl)ccc(Cl)c1C(=O)O`, the compound was classed as inactive.
Regarding `CCNc1nc(N)nc(Cl)n1`, the outcome was inactive.
Same read-out and setting: next, `CCCCOCCOCCOCc1cc2c(cc1CCC)OCO2`: “inactive”; `COCCO`: “inactive”; `CCOC(=O)COc1cc(-n2ncc(C(F)(F)F)c(C)c2=O)c(F)cc1Cl`: “inactive”.
Turning to `CC(C)(C)[C@@H](O)[C@@H](Cc1ccc(Cl)cc1)n1cncn1`, the result was inactive.
On to `CC(=O)S[C@@H]1CC2=CC(=O)CC[C@]2(C)[C@H]2CC[C@@]3(C)[C@@H](CC[C@@]34CCC(=O)O4)[C@H]12`, for which the AC50 was 96.8 µM (active).
`O=C(O)C1(C(=O)Nc2ccc(Cl)cc2Cl)CC1`: the compound was called inactive.
As to `OB(O)O`, the result was inactive.
Take `c1ccc(Nc2ccccc2)cc1`: the compound was classed as inactive.
Consider `CC(C)CCCCCCc1ccc(O)cc1`, for which the AC50 was 21.4 µM (active).
Take `CCN(Cc1c(F)cccc1Cl)c1c([N+](=O)[O-])cc(C(F)(F)F)cc1[N+](=O)[O-]`: the result was inactive.
Same read-out and setting: under `Oc1ccc(C(c2ccc(O)cc2)C(Cl)(Cl)Cl)cc1` stands “inactive”; under `CCCCOC(=O)C(C)Oc1ccc(Oc2ccc(C(F)(F)F)cn2)cc1` (stereo not given), “inactive”; under `Cc1nn(C)c(Oc2ccccc2)c1C=NOCc1ccc(C(=O)OC(C)(C)C)cc1`, “inactive”.
The same measure, in the same setting: next, `N#CSCSc1nc2ccccc2s1`: “inactive”.
Take `c1ccc2[nH]c(-c3cscn3)nc2c1`: the outcome was inactive.
The same measure, in the same setting: next, `CCN(CC)C(=O)c1cccc(C)c1`: “inactive”; `CCCCC(CC)COC(=O)c1ccccc1C(=O)O` (stereo not given): “inactive”.
`CCC(C)OC(=O)N1CCCCC1CCO` (stereo not given): the outcome was inactive.
Still for that read-out and setting: under `CCCCOC(=O)[C@@H](C)Oc1ccc(Oc2ccc(C(F)(F)F)cn2)cc1` stands “inactive”; under `CSC(=O)c1cccc2nnsc12`, “inactive”; under `COC(=O)CSc1cc(N=c2sc(=O)n3n2CCCC3)c(F)cc1Cl`, “inactive”.
On the same count and under the same terms, next, `N[C@@H](Cc1cc(I)c(Oc2ccc(O)c(I)c2)c(I)c1)C(=O)O`: “inactive”; `CCSC(=O)N(CC(C)C)CC(C)C`: “inactive”.
